{"source": "the supplement of paper PMC6992640", "data": [{"system": "HCI01 (cells of a triple-negative basal-like breast cancer xenograft)", "test": "cell viability of combination (% of vehicle); higher = less cytotoxic", "conditions": "1 µM; 72 h; partner dose: 10 nM", "procedure": "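PDX cells were treated for 72 h with each drug at 1 µM plus afatinib (10 nM; 1 µM for WHIM30). Luciferase viability is expressed as percent of vehicle.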", "values": [{"smiles": "Cc1cc(C(C#N)c2ccc(Cl)cc2)c(Cl)cc1NC(=O)c1cc(I)cc(I)c1[O-].[Na+]", "note": "(stereo not given) [Closantel Sodium] + CN(C)C/C=C/C(=O)Nc1cc2c(Nc3ccc(F)c(Cl)c3)ncnc2cc1O[C@H]1CCOC1 [Afatinib]", "cell viability of combination": 53.2}, {"smiles": "CCCCCCCCCCCCCCCC[n+]1ccccc1.[Cl-]", "note": "[Cetylpyridinium Chloride] + CN(C)C/C=C/C(=O)Nc1cc2c(Nc3ccc(F)c(Cl)c3)ncnc2cc1O[C@H]1CCOC1 [Afatinib]", "cell viability of combination": 52}, {"smiles": "CCCCCCCCCCCC[N+](C)(C)CCOc1ccccc1.[Br-]", "note": "[Domiphen Bromide] + CN(C)C/C=C/C(=O)Nc1cc2c(Nc3ccc(F)c(Cl)c3)ncnc2cc1O[C@H]1CCOC1 [Afatinib]", "cell viability of combination": 51}, {"smiles": "Cc1cc(C(C#N)c2ccc(Cl)cc2)c(Cl)cc1NC(=O)c1cc(I)cc(I)c1O", "note": "(stereo not given) [Closantel] + CN(C)C/C=C/C(=O)Nc1cc2c(Nc3ccc(F)c(Cl)c3)ncnc2cc1O[C@H]1CCOC1 [Afatinib]", "cell viability of combination": 50.6}, {"smiles": "CCCCCCCCCCCCCCCC[N+](C)(C)C.[Br-]", "note": "[Cetrimonium Bromide (CTAB)] + CN(C)C/C=C/C(=O)Nc1cc2c(Nc3ccc(F)c(Cl)c3)ncnc2cc1O[C@H]1CCOC1 [Afatinib]", "cell viability of combination": 50.1}]}]}
